According to ChEMBL document CHEMBL4513216, “Probing the Open Global Health Chemical Diversity Library for Multistage-Active Starting Points for Next-Generation Antimalarials” (ACS Infect Dis, 2020):
In all, about 65,000 compounds went through this assay and about 2,100 (3.2%) showed an effect of 50% or more. The median lay at about -52%. The sample as a whole holds a higher share of strong results than the screen did.

Test system: Plasmodium falciparum
Test: Screen against P. falciparum Asexual Blood Stage (ABS), at 5uM
Type: functional, Dd2
Details: tested at 5 uM

| Compound | INHIBITION |
| --- | --- |
| CN1CCN2C(=O)N(C3CCOCC3)C[C@H]2C1 | -99.7% |
| CC(=O)Nc1cccc(-c2ccccc2CCN)c1 | -108% |
| N#CC1(c2ccccc2)CCN(C(=O)C2CCCN(CC(N)=O)C2)CC1 (centres undefined) | -116% |
| COc1cccc(CN(Cc2ccco2)Cc2[nH]cnc2C)c1 | 86.4% |
| c1ccc(OC[C@@H]2CCC[C@@]23CNCCO3)nc1 | 66.9% |
| c1cncc(CN2CCC3(COCCN(C4CCOCC4)C3)C2)c1 (centres undefined) | -42% |
| O=C(c1scc2c1OCCO2)N1CCOC(CCc2ccccc2)C1 (centres undefined) | 88.7% |
| CC[C@H]1CN2CC[C@H]1C[C@@H]2CNC(=O)c1ccco1 | -29.4% |
| Cc1cc(CN2CCN3C[C@H](c4ccccc4)[C@@H](CO)[C@H]3C2)on1 | -81.4% |
| O=C1CO[C@@H]2CN(CC3CCOCC3)C[C@H]2N1Cc1ccncc1 | -115% |
| c1cc(CO[C@@H]2CC[C@H]3[C@H]2OCCN3Cc2ccoc2)ccn1 | -169% |
| CCN(CC)C[C@H]1CN2CC[C@H]1C[C@@H]2CNC(=O)c1ccco1 | -97.7% |
| CCc1noc(C)c1C(=O)NCC(c1ccc(C)cc1)N(C)C (centres undefined) | 71.4% |
| CCc1[nH]c2c(CNc3nc(C)cc(NC)n3)cc(C)cc2c1C | 89% |
| CNC1CCN(C2CCN(c3ccc(-c4ccco4)cc3)CC2)CC1 | 86.4% |
| O=C1N(Cc2ccccn2)C[C@H]2CN(C3CCC3)CCN12 | -13.7% |
| Cc1n[nH]c(C)c1CC(=O)N1CCCN(C)C2(CCN(C)CC2)C1 | -107% |
| CCN1CCC2(CC1)CC(NCc1cccc(C)n1)c1ccccc1O2 (centres undefined) | 91.3% |
| Cc1cccc(CN2CCC(NCC3CNc4cc(C)nn4C3)CC2)c1 (centres undefined) | 86.5% |
| O=C1CCC2(CCCN(C(=O)c3ccco3)CC2)N1 (centres undefined) | 40.8% |
| C[C@H](N)Cn1nc(-c2cccs2)oc1=O | -106% |
| CN(C)[C@@H]1CN(C(=O)Cc2ccsc2)[C@@H]2CCCO[C@H]12 | 32.7% |
| Cc1ccc(Cl)cc1-n1nnnc1C1(N2CCCC2)CCCCC1 | -125% |
| Cc1ccc(NC(=O)NC(C)c2nc[nH]n2)cc1Cl (centres undefined) | -107% |
| CCCN1CCC(NC(=O)c2ccc(F)cc2I)CC1 | 71.1% |

| Compound | INHIBITION |
| --- | --- |
| COc1cc2nc(NCc3ccc(C)nc3)nc(N)c2cc1OC | 90.6% |
| O=C1CO[C@H]2CN(C3CCOCC3)C[C@H]2N1Cc1ccccn1 | -104% |
| CCCn1ncc(CN2CCCC(C(=O)c3ccc(Cl)cc3C)C2)c1C (centres undefined) | 78.4% |
| COC(=O)C(C)(C)NC(=O)c1cnc(Cc2ccc(F)cc2)s1 | 75.4% |
| CCN(CC)c1nc(Nc2cccc(C(C)O)c2)nc2ccccc12 (centres undefined) | 84.5% |
| O=C(N1CCOCC1)N1CCC2(CCNC2)C1 (centres undefined) | -12.3% |
| CC(C)=CCN1CCN(C(=O)COc2ccccc2)[C@H]2CS(=O)(=O)C[C@H]21 | -73.8% |
| Cc1csc(C2CCCCN2C(=O)c2cc(C(C)C)[nH]n2)n1 (centres undefined) | 76.4% |
| COc1cc(C2SCC(=O)Nc3[nH]ncc32)c(OC)c2c1OCO2 (centres undefined) | -118% |
| Cc1ccc(-c2ccc(C3CNCCO3)nc2)cc1 (centres undefined) | 83.5% |
| Cc1nc(CN2CCOCC3(CCN(c4ccccn4)C3)C2)cs1 (centres undefined) | 0.814% |
| c1ccc(COC[C@@H]2CCC[C@@]23CNCCO3)nc1 | 48.6% |
| Cc1ccc(NC(=O)N2CCC(CO)(Nc3ccccc3)CC2)cc1 | -31.275% |
| Cc1cnc(N2CCc3c(cnc(C)c3C(=O)O)C2)nc1 | -89.7% |
| CCCn1ncc(CN2CCCC(C(=O)c3ccc(SC)cc3)C2)c1C (centres undefined) | 65.8% |
| O=C1NC2(CCNCC2)CC1c1ccncc1 (centres undefined) | -134% |
| CN(C)[C@@H]1CN(C(=O)COc2cccc(F)c2)C[C@H]1O | -21.2% |
| CCCc1nc(N2CCCN3CCC[C@H]3C2)c2cnn(C)c2n1 | -7.45% |
| CC(Cn1cccn1)NCc1nc(-c2ccco2)no1 (centres undefined) | -82% |
| Fc1ccc(Sc2ccccc2CNC2=NCCN2)cc1 | 80.4% |
| NC(=O)CN1CCCN(C(=O)Cc2cccc(C(F)(F)F)c2)CC1 | -122% |
| CCN(CC)CCNC(=O)c1ccc(-n2ccc3ccccc32)s1 | 90.5% |
| Cc1ccc(CNCc2cccc3cccnc23)c(OC2CCOC2)c1 (centres undefined) | 85.4% |
| CC(C)Nc1nc2c(c(NC3CC3)n1)CCN(Cc1nccn1C)CC2 | 76.1% |
| O=C1CC[C@H]2[C@H](CCN2Cc2ccccn2)N1CC1CCOCC1 | -82.3% |

| Compound | INHIBITION |
| --- | --- |
| CC(C)N1CCCCC1c1cncc(Cl)n1 (centres undefined) | -50.5% |
| Clc1cccc(CNC2CCN(CCc3ccncc3)CC2)c1 | 92.3% |
| O=C(c1ccccc1)N1CCOC2CNCC[C@H]21 (some centres undefined) | -28.1% |
| CC(=O)N1C[C@H]2CNC[C@@]2(C(=O)NCCNc2ccncc2C)C1 | -37% |
| O=C(C1CC1)N1CCOC2(CCNCC2)C1 | -22.2% |
| COc1cc(CNC(C)Cn2cccn2)cc(Cl)c1OC (centres undefined) | -35.2% |
| Fc1ccccc1Sc1ccccc1CNC1=NCCN1 | 77.4% |
| CN(c1ncnc2ccccc12)C1CCCN(c2cccnn2)C1 (centres undefined) | 74.4% |
| CC(Cc1ccccc1Cl)NC(=O)Nc1cnn(CC(N)=O)c1 (centres undefined) | -20.1% |
| CCN1CCN(C)C2(CCN(Cc3cccc(C)n3)CC2)C1=O | -50.7% |
| O=C(Nc1cc(C(F)(F)F)c[nH]c1=O)C1CCCN1 (centres undefined) | -151% |
| COCCNC(=O)C1(c2ccc(C)c(OC)c2)CCCC1 | 6.63% |
| CN(Cc1ncc(C(C)(C)C)o1)CC1CCCN1c1cccnn1 (centres undefined) | 80.7% |
| O=C1N(Cc2cccnc2)C[C@H]2CN(C3CCOCC3)CCN12 | -55.6% |
| CCc1cccc(NC(=O)CCN2CC=C(c3cnn(C)c3)CC2)c1 | -33.3% |
| Cc1noc(C)c1CN1CCO[C@H]2CN(Cc3cccnc3)C[C@H]21 | 0.607% |
| Cc1nc(CN2CCN3C[C@H](Oc4cncnc4)C[C@H]3C2)cs1 | -50.1% |
| Cn1cc(N2CCC3(CCN(Cc4cccnc4)C3)C2=O)cn1 (centres undefined) | -35.8% |
| Fc1ccc(COCC2CCN(Cc3ccccn3)CC2)cc1 | 78.8% |
| N#Cc1cccc(N2CCOC3(CNCCOC3)C2)n1 (centres undefined) | 17% |
| CC[C@H](C)[C@@H](CO)NC(C)Cc1ccccc1F (some centres undefined) | 49.7% |
| CCc1nc(CN2CCCN(C(=O)Cc3cccs3)CC2)cs1 | 3.65% |
| CC(C1CCN(Cc2c(Cl)ccc(O)c2Cl)CC1)N1CCN(C)CC1 (centres undefined) | 87.2% |
| CCN(C)c1ncc2c(c1C(=O)O)CCN(C1CCOC1)C2 (centres undefined) | -4.54% |
| Cc1cccc(-c2ncc(CNC(C)Cc3ccncc3)cn2)c1 (centres undefined) | -115% |

| Compound | INHIBITION |
| --- | --- |
| Cc1cccc(OC(C)C(=O)NCC2(N(C)C)CCCC2)c1 (centres undefined) | 81.4% |
| CC(C)N1CCO[C@H]2CN(C(=O)Cc3ccsc3)C[C@H]21 | -23.1% |
| CCS(=O)(=O)NC[C@]12COC[C@H]1CN(Cc1ccncc1)C2 | -65.2% |
| O=C(CN1CCN(C(=O)Cc2ccc3c(c2)OCCO3)CC1)NC1CC1 | -148% |
| Cc1cc(CN2C[C@@H]3COC[C@]3(COCc3csc(C)n3)C2)no1 | -58.8% |
| OCc1csc(N2CCCC(COc3cccc(F)c3)C2)n1 (centres undefined) | 81.2% |
| C[C@@H]1CN(C2CCOC2)C[C@]12CCN(Cc1cccnc1)C2=O (some centres undefined) | -45.9% |
| CCOCCN(C)C(=O)Nc1cccc2c1CCN(CC)C2 | -88.7% |
| CN(c1ncccc1C#N)C1CCN(Cc2ccncc2)CC1 | -82.3% |
| CCCc1nc(N(C)CCN2CCCCCC2)c2cnn(C)c2n1 | 92.9% |
| Cc1oc(-c2ccco2)nc1CC(=O)N1CCN(C2CCC2)CC1 | -14.4% |
| CCS(=O)(=O)N1CCc2c(COC)cncc2C1 | -61.4% |
| Cc1ccc(N2CCO[C@H]3CN(CC4CC4)C[C@H]32)nn1 | -15.6% |
| COc1cccc(CN(C)Cc2[nH]c3ccccc3c2C)c1O | 88.7% |
| COCCCN1CCCC12CCN(Cc1cccnc1OC)CC2 | 8.49% |
| OCCN1CC2(CCN(c3ccccc3)C2)C1 | 62.8% |
| CCCn1cc(C(=O)NC(C(=O)O)c2ccccc2C(F)(F)F)c(C)n1 (centres undefined) | -51.5% |
| Nc1ncccc1CN1C[C@H]2OC(=O)N(Cc3ccccn3)[C@H]2C1 | -117% |
| Cc1cc2nc(-c3cn(C4CCNCC4)nn3)[nH]c2cc1C | 87.5% |
| Cc1ccc(CN2CC[C@H]3NC(=O)CC[C@@H]32)o1 | -34.6% |
| Cc1cc(CN2CCO[C@H]3[C@H](OCc4csc(C)n4)CC[C@@H]32)no1 | -73.3% |
| Cc1cccnc1CN1CC[C@H](Oc2cccc(F)c2)[C@@](C)(O)C1 | 75% |
| COc1ccc(NC(=O)Nc2cnc(N3CCN(C)CC3)nc2)cc1Cl | 87.9% |
| COc1ncc(-c2cc(NC3CCCC3)nc3[nH]ccc23)c(OC)n1 | 74% |
